Test results from the supplement of paper PMC6555819.

Tests used:
Test in all cases: PBM binding z-score (relative to random genomic background probes); higher = stronger binding; sequences stand for … in GC…GCGATTGACAGCGTAGAATGAAGG
[1] = tested on: PPARg:RXRa DBDmut IVT, anti-RXR (DBD mutation: RXRa K156A/R161A, NR concentration 270 nM, RXRa partner concentration 90 nM)
How it was run: (§1)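 Scanned fluorescence from custom Agilent 4×180K protein-binding microarrays was regression-normalized. Binding z-scores use random background probes as reference. Ligand-free nuclear receptor dimers were incubated on the arrays for 1 h and detected with antibodies against each partner (one per run).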

[2] = tested on: PPARg:RXRa IVT, anti-PPARg (NR concentration 270 nM, RXRa partner concentration 90 nM)
How it was run: as §1

[3] = tested on: PPARg DBDmut:RXRa IVT, anti-PPARg (DBD mutation: PPARg1 K132A/R137A, NR concentration 270 nM, RXRa partner concentration 90 nM)
How it was run: as §1

[4] = tested on: PPARg DBDmut IVT, anti-PPARg (DBD mutation: PPARg1 K132A/R137A, NR concentration 270 nM)
How it was run: as §1

[5] = tested on: PPARg homodimer (NR concentration 180 nM)
How it was run: as §1

[6] = tested on: PXR:RXRa (NR concentration 270 nM, RXRa partner concentration 90 nM)
How it was run: as §1

[7] = tested on: PXR homodimer (NR concentration 270 nM)
How it was run: as §1

[8] = tested on: RARa:RXR (NR concentration 270 nM, RXRa partner concentration 90 nM)
How it was run: as §1

[9] = tested on: RARa homodimer (NR concentration 270 nM)
How it was run: as §1

[10] = tested on: RARb:RXRa (NR concentration 270 nM, RXRa partner concentration 90 nM)
How it was run: as §1

Sequence	PBM binding z-score [1]	PBM binding z-score [2]	PBM binding z-score [3]	PBM binding z-score [4]	PBM binding z-score [5]	PBM binding z-score [6]	PBM binding z-score [7]	PBM binding z-score [8]	PBM binding z-score [9]	PBM binding z-score [10]
GGAACGAGGGCATTCGAGTTGTTAGCATGGCGAT	3.22	1.99	-0.193	-0.86	-0.473	1.99	0.576	0.173	-0.666	1.81
TCGAGAAGGTTAGTCGGGGCATTCAGCCAACATA	1.32	0.682	-0.513	-0.49	0.545	0.807	0.434	0.664	-0.434	1.36
GTACCAAGGTGAATAGCTCGTTGATGAGTAGGCG	1.55	1.7	-0.0388	-0.301	-0.135	-0.403	-0.283	-0.0864	-0.272	0.887
CGAACTAGGTCAAGAGGTCAAAGTCCGCTTCCCG	8.26	8.1	0.974	-0.335	5.23	6.23	3.31	7.7	2.18	5.48
AGAGTGAGGTTATACGTAGATCAGGGAAGAAAGT	0.49	0.769	1.06	0.722	1.66	1.39	1.28	1.65	1.14	1.78
CGTCCAAGGTCAGCATGTCAGTGAAAGCGACGTG	2.52	2.35	-0.0905	-0.674	2.58	2.41	0.102	3.01	0.765	4.93
TGAATGAGGTTAAAGATCAGGCAACGTGGCGTCG	2.24	3.79	0.599	0.0672	0.811	1.83	0.118	2.92	-0.39	2.02
CCTTGGAGGACAACAGGAGGTCAGAGCTGCCAGA	1.07	1.27	-1.18	-0.193	1.41	1.97	0.462	2.33	0.276	2.83
TAGCCTAGGTCATTGGGCCAGTTTAGTACGCATC	2.53	3.45	-0.6	0.202	0.893	1.71	-0.11	2.11	-0.422	3.52
CCAGACAGGGGAGAAGGTAACTCAGCCTCGATTA	0.0282	-0.359	-0.398	-1.2	0.413	-0.427	-0.0553	-0.353	0.21	-0.286
TCTCGGAGGACGCGAAAGGTCAGAGCTCGACATC	0.887	0.996	1.57	0.428	2.2	3.7	0.0066	4.09	0.692	3.89
TCATATAGGTAACTGCTAGGTGAAAGTCCGATCT	4.55	3.78	1.12	0.94	1.15	0.43	0.184	0.789	0.623	0.705
CCAGACAGGTGAGAAGGAAACTCAGCCTCGATTA	1.07	0.281	0.656	-0.614	0.615	-0.158	0.143	0.0468	0.447	0.0743
CAGCCTAGGGCAGGGCCAGTATAGGAGGAACGTT	-0.842	-0.372	-2.01	-1.9	-1.39	-1.13	-0.815	-0.853	-0.656	0.716
AGACAAAGTTCATCTAGGTAACGTAAGATATGCT	1.22	3.2	1.33	1.93	3.1	5.34	6.29	4.17	1.38	4.98
ATCTCTAGGGAACAAGTTCAGTGAAAGAGAGGAC	0.484	0.703	0.478	0.258	0.773	1.36	1.25	0.667	0.314	1.3
CCTAGCAGGCCAATCTGGGCCACTCAAGGCTTGA	2.99	2.85	-0.703	-1.73	-0.99	-1.04	-1.05	-1.11	-0.723	0.0812
CTAGAAAGGTCGGTTGAGGTGAGTATACGGATAA	0.237	1.18	0.0511	0.00122	1.34	3.37	0.245	2.6	0.889	3.03
CCAGACAGGTGAAAAGTAACTCAGTCTGGTACGC	1.47	0.789	-0.595	-0.539	0.332	-0.0943	-0.142	0.133	0.489	0.36
ATCTCTAGGTAACCAAGTTCACTGAATGCCGAAC	3.89	3.32	0.487	1.47	1.17	3.1	3.34	1.64	0.615	1.9
CCGACTGGGTCAAGGTTACCATAACGCACAGCCA	5.21	5.93	0.445	-0.0986	1.69	2.17	0.366	2.76	0.448	3.62
AATACAGGGTCAGCGTAGGCCAGAGTACGCACAG	1.94	3.32	1.54	1.65	1.81	3.51	0.39	3.85	0.496	4.15
AGAATGAGGTTATACGTAGATCAGGAAAGAAAGT	4.05	2.36	1.21	0.76	0.606	1.23	0.488	1.71	0.559	1.37
ACTAGTTGGTCAGCAGAGGTCACACACAATTCGG	1.92	3.43	1.09	0.493	3.51	5.73	1.6	5.96	2.56	4.17
CGTCCAAAGTCAGAGAGGTCAGTGAATGCCGAGT	0.254	0.644	-0.212	-0.647	1.79	3.05	1.35	2.85	0.862	3.27

Sequence	PBM binding z-score [1]	PBM binding z-score [2]	PBM binding z-score [3]	PBM binding z-score [4]	PBM binding z-score [5]	PBM binding z-score [6]	PBM binding z-score [7]	PBM binding z-score [8]	PBM binding z-score [9]	PBM binding z-score [10]
CGAACTAGGTCATTGACAGGTCAGTGAATAGTAA	8.05	7.99	2.07	0.617	3.26	3.56	0.482	5.11	0.887	4.25
CCTCGTTGGTCAAGGTCACACACGCTATAGGTAC	1.3	2.58	1.08	-0.102	3.26	4.25	1.82	4.63	2.69	4.18
TCATATAGGTAAAGGAGAAAGTCGAACGATATGA	3.55	2.2	1.76	0.854	0.0719	0.215	-0.235	0.407	0.331	0.251
AGAATGAGGTTATTAAGACCAGGGAATTGCGGTC	2.67	2.43	1.16	0.232	0.709	1.02	-0.304	1.49	-0.0801	1.38
ATCGAAAGGTCGAAGGTGAGAATACCCACCCGAA	0.14	2.32	0.346	0.631	1.03	3.1	0.0633	4.65	0.941	3.83
CCTCGGAGGACAACAGGAGCTCAGAGCTGCCAGA	0.0652	-0.614	-1.06	-2.08	-0.744	-0.836	-0.522	-0.894	-0.387	0.83
ACTTTTAGTTGACTTAGGGCAACCGATACGACGC	0.679	0.936	1.38	1.82	0.639	0.436	0.106	0.954	0.984	1.23
TCCAGTAGGTTACCAATGGGGCATTCAGCTTTCT	4.6	4.34	-0.355	-0.253	0.0888	0.286	-0.589	0.451	-0.883	1.31
TCATATAGGTAAACAGGAGAAAGTCCGTAAGTTA	4.08	2.77	0.715	0.615	0.67	0.188	0.377	0.0372	0.767	0.292
CTCCCAAGGTGAACAAGGTCGTTGATTACTATTC	1.99	2.07	-0.441	-0.154	0.903	2.42	1.92	2.14	-0.0783	2.03
GCTTGTAGATCAAGGCTAAGAAAGACTAAGCTAA	0.902	-0.107	-0.0292	-0.466	-1.05	-0.743	-0.42	-0.679	-0.656	-0.482
ACTAGCAGGCCAGGGGTCACTCAAGATTAGTCCG	0.771	3.24	0.053	0.0858	2.99	5.13	0.401	5.58	1.68	3.85
TCTGCCAGGTCAACGATGGTCAGCTAATCTGCTA	2.07	2.98	0.16	0.24	1.11	2.56	-0.453	2.89	-0.675	4.02
TTACCAAGGTGAGCTGAGGTCGTTGAGCCAACTC	0.949	1.75	-0.809	-0.728	-0.0553	5.03	0.369	2.08	-0.816	1.76
TGTCAAAGTTCAAAGGTAACGTCAGTATCCACAC	0.357	4.74	1.94	1.89	4.29	5.89	3.43	6.36	0.737	5.36
GCAGACAGGTGAAACGCAGGTAACCCAGGGTGGC	0.158	0.862	-0.147	-0.879	-0.777	-0.365	-0.8	0.305	-1.34	0.601
ATCTATAGGTAACCAAGTTCAGTGAATGCCGAAC	2.37	1.81	0.555	1.09	0.665	2.46	2.08	0.857	0.671	1.3
ATCGCTAGGTAAAGTTCAGTGAAAGATCGATAGA	-0.192	0.414	-0.0288	-0.241	0.606	1.42	1.26	0.812	-0.216	2.37
TCTATGAGTTGAAGGGCAACCGACGAGTCCGTTT	1.46	0.477	-0.166	0.0578	-0.142	0.853	0.0161	0.674	-0.22	1.37
ATACCAATGTGATCGTGAGGTCGTTGATACTAAC	-0.174	0.568	0.648	1.38	0.242	2.06	1.23	1.39	-0.115	0.569
CGAACTAGGTCAGAACACGACAGTGAAGGATGAT	7.06	7.2	1.44	1.71	1.06	0.221	0.0475	0.721	0.743	2.84
TCTGCGAGGTCAGTTGGTCAGCTAACGAGCTGCC	1.99	3.25	2.02	0.235	1	2.88	0.146	2.68	-0.6	4.51
CCTACTGGGCCAATCAGAGGTCATTGATCATATG	4.6	4.19	1.25	0.284	4.19	5.06	3.38	5.18	0.519	3.27
TTACCAAGCTGAAAGGTCGTTGATGCACGCCTTG	-0.529	0.156	-0.407	-0.623	0.193	1.72	-0.0821	1.66	-0.928	1.36
